Assay results: PubChem BioAssay
Unmarked numbers belong to inactive results. Calls of active or inactive are those of the source. Cut-off read from the data, not from the text of the source, unless noted: active = inhibition above about 36%; inactive = the rest.

Experiments:
[1] = system: transactivating tegument protein VP16 (Human herpesvirus 1); assay: VP16 transactivation reporter inhibitors, counter-screen for SRC2 inhibitor project, cell-based, luminescence, single concentration (AID 652007); conditions: cell-based VP16 transactivation luciferase reporter, at 8.9 µM, stronger effect = higher value
[2] = target: Nuclear receptor coactivator 2 (Homo sapiens) (UniProt Q15596); assay: SRC2 coactivator transcriptional activity inhibitors, confirmation, cell-based, luminescence, HEK293, triplicate (AID 652008;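 active = mean inhibition above 46.5%, the solvent-only control mean plus 3 SD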;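 note: 0% = DMSO-treated cells and 100% = Gossypol at 36 µM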); conditions: HEK293 GAL4-SRC2 luciferase reporter, at 8.9 µM, stronger effect = higher value
Chain of Nuclear receptor coactivator 2 (Homo sapiens) (Q15596 whole entry, looked up, the tested form may be a part): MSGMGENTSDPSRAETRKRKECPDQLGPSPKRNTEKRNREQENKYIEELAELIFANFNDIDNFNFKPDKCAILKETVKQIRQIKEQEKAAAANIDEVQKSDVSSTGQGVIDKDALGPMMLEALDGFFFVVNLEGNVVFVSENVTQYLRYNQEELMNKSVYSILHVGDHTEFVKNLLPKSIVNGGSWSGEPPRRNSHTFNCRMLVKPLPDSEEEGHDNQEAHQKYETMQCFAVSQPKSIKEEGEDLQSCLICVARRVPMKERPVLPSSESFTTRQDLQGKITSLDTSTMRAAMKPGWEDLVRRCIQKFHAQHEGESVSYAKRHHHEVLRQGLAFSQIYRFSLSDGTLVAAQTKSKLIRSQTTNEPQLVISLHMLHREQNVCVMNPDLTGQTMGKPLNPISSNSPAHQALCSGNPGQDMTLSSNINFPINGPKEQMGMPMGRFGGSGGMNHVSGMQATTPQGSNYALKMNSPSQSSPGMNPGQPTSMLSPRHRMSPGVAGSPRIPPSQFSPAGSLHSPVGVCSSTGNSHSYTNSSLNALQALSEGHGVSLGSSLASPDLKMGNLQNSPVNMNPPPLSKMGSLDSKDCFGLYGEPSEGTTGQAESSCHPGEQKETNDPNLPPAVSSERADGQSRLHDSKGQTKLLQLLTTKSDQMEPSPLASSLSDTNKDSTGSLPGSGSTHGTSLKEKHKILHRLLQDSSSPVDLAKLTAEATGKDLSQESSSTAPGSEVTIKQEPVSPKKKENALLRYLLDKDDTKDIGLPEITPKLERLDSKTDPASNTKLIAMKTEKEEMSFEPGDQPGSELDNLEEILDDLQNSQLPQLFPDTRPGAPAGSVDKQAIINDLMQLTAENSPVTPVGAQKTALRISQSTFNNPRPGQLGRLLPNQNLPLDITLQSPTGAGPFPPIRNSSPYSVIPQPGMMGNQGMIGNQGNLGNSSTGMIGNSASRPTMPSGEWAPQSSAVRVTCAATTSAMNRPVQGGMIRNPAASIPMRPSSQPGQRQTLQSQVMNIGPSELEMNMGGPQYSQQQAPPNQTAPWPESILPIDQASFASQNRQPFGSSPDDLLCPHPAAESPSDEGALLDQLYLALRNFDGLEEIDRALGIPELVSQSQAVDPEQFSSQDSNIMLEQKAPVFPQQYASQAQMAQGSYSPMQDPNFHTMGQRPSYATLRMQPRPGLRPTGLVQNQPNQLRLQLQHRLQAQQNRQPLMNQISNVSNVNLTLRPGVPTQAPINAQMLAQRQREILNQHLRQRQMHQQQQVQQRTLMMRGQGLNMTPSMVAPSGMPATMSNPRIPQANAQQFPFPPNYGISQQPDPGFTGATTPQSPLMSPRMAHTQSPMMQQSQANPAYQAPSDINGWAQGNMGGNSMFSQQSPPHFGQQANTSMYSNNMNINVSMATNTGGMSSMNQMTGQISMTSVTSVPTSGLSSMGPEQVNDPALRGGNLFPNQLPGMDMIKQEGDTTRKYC

## O=C(Nc1ncc([N+](=O)[O-])s1)c1ccc2c(c1)OCO2
[1]
  inhibition: -5.69%
[2]
  inhibition: 37.6%

## COc1ccc(CN2CCN(Cc3ccc(C(F)(F)F)cc3)CC2)cc1
[1]
  inhibition: 10.7%
[2]
  inhibition: 22.6%

## CCOC(=O)c1c(C)[nH]c(C)c1C(=O)COC(=O)c1ccccc1O
[1]
  inhibition: 2.18%
[2]
  inhibition: 20.3%

## COc1cc(CNc2ccc3[nH]c(=O)[nH]c3c2)cc(Br)c1OCc1ccc(F)cc1
[1]
  inhibition: 1.78%
[2]
  inhibition: 29.9%

## CC(=O)Nc1ccc(Nc2cc(C)nc3c(-c4ccccc4)cnn23)cc1
[1]
  inhibition: -21.3%
[2]
  inhibition: 35.7%

## COc1ccc(NC(=O)c2cccc(N3C(=O)c4cccc([N+](=O)[O-])c4C3=O)c2)cc1
[1]
  inhibition: -32.3%
[2]
  inhibition: -27.1%

## O=C(CCCN1C(=O)/C(=C/c2ccccc2Cl)SC1=S)NNC(=O)c1ccccc1
[1]
  inhibition: 61.2% (active)
[2]
  inhibition: 73% (active)

## COc1cccc(C(NC(C)=O)c2nc(-c3cccc(C#N)c3)cs2)c1 (stereo unspecified)
[1]
  inhibition: -10.7%
[2]
  inhibition: -26.2%

## Clc1ccccc1/C=C/c1nc(-c2ccccn2)no1
[1]
  inhibition: -11.4%
[2]
  inhibition: 18.9%

## O=C1C=CC(=O)C(CNc2ccc(C(=O)OCc3ccccc3)cc2)=C1
[1]
  inhibition: 38.2% (active)
[2]
  inhibition: 39.2%

## Cc1ccc([C@@H]2CC=C(C(=O)O)[C@H](c3ccccc3)N2S(=O)(=O)c2ccccc2C)cc1
[1]
  inhibition: 0.1%
[2]
  inhibition: -13%

## c1ccc(CCNc2ncnc3scc(C4COc5ccccc5O4)c23)cc1 (stereo unspecified)
[1]
  inhibition: -8.4%
[2]
  inhibition: -10.3%

## CC(C)C(=O)Nc1ccc(C(=O)NCc2cccnc2)cc1
[1]
  inhibition: -2.6%
[2]
  inhibition: 33.3%

## Nn1cnnc1SCC(=O)N1CCc2ccccc2C1
[1]
  inhibition: 3.54%
[2]
  inhibition: -22.3%

## O=c1ccn(Cc2ccc(F)cc2)c2ccnc(C(F)(F)F)c12
[1]
  inhibition: 14.8%
[2]
  inhibition: 16.6%

## O=C(CCCc1cccs1)N1CCN(S(=O)(=O)c2ccccc2Br)CC1
[1]
  inhibition: -1.31%
[2]
  inhibition: -4.17%

## CCOC(=O)Cc1csc(N/N=C/c2ccc(C(F)(F)F)cc2)n1
[1]
  inhibition: -7.46%
[2]
  inhibition: 44.6%

## NCCN1C(=O)S/C(=C\c2ccc3c(c2)OCO3)C1=O
[1]
  inhibition: 44% (active)
[2]
  inhibition: 56.6% (active)

## Cc1ccc(S(=O)(=O)Nc2ccccc2C(=O)N2CCCC2)cc1
[1]
  inhibition: -24.9%
[2]
  inhibition: 0.98%

## CCNC(=O)NC(=O)COC(=O)CCCSc1nc2ccccc2s1
[1]
  inhibition: 5%
[2]
  inhibition: 24.9%

## Cc1ccc(NCc2nnc(SCC(=O)c3ccccc3)n2Cc2ccco2)c(C)c1
[1]
  inhibition: -11.6%
[2]
  inhibition: -16.7%

## Cc1c(CCC(=O)O)c(=O)oc2cc(OCc3ccccc3Br)ccc12
[1]
  inhibition: 19.4%
[2]
  inhibition: 20.1%

## COc1cccc(/C=C2\SC(=S)N(CCCC(=O)N3CCCCC3CCO)C2=O)c1 (stereo unspecified)
[1]
  inhibition: 51.2% (active)
[2]
  inhibition: 52.2% (active)

## COc1cccc(N2CCN(c3ncnc4c3[nH]c3ccccc34)CC2C)c1 (stereo unspecified)
[1]
  inhibition: 63.8% (active)
[2]
  inhibition: 12.8%

## O=c1c2ccccc2sn1-c1ccccc1
[1]
  inhibition: -5.09%
[2]
  inhibition: -17.8%

## Cc1ccc(C2CC(c3cccs3)=NN2C(=O)CCl)cc1 (stereo unspecified)
[1]
  inhibition: 6.45%
[2]
  inhibition: 38.9%

## Fc1ccc(-c2nnc(NC3=NCCCCC3)o2)cc1
[1]
  inhibition: -10.8%
[2]
  inhibition: 31.4%

## CC(C)=CCc1c(O)ccc2c1OC(c1ccc(O)c(O)c1)CC2=O (stereo unspecified)
[1]
  inhibition: 10.7%
[2]
  inhibition: 56.9% (active)

## O=C(Nc1ccc2nc3n(c(=O)c2c1)CCCCC3)c1cc([N+](=O)[O-])ccc1F
[1]
  inhibition: 32.1%
[2]
  inhibition: 30.4%

## CC(C)(C)c1ccc(C(=O)CCC(=O)OCC(=O)NCCc2ccc(S(N)(=O)=O)cc2)cc1
[1]
  inhibition: 26.1%
[2]
  inhibition: 37.1%

## Cc1ccc(C)c(NC(=O)COc2coc(CN3CCc4ccccc4C3)cc2=O)c1
[1]
  inhibition: -2.11%
[2]
  inhibition: 22.7%

## Cc1c(Cl)sn(-c2ccc(Cl)cc2)c1=O
[1]
  inhibition: 76.3% (active)
[2]
  inhibition: 93.4% (active)

## CNc1ccc(N=Nc2cccc3ncccc23)cc1
[1]
  inhibition: -76%
[2]
  inhibition: 14.4%

## COc1ccc(OC)c(S(=O)(=O)Nc2ccc3c(c2)OCCO3)c1
[1]
  inhibition: -22.5%
[2]
  inhibition: 21.2%

## Cc1cc(Br)ccc1NC(=O)CN(C)C(=O)C1CCN(c2ncnc3sc(C)c(C)c23)CC1
[1]
  inhibition: 12.9%
[2]
  inhibition: 23%

## Cc1cccc(N(Cc2ccccc2)C(=O)CCl)c1
[1]
  inhibition: 15%
[2]
  inhibition: 33.4%

## COc1cc(OC)cc(-c2cc3nc(C)c(CCC(=O)NCc4ccccc4)c(C)n3n2)c1
[1]
  inhibition: 66.8% (active)
[2]
  inhibition: 72.1% (active)

## CC(C)(C)c1ccc(/C=C/C(=O)NCCCN2CCOCC2)cc1
[1]
  inhibition: -13.2%
[2]
  inhibition: 4.98%

## COc1ccc2ccc(O)c(CN3CCN(S(=O)(=O)c4cccc(C(F)(F)F)c4)CC3)c2c1
[1]
  inhibition: 6.66%
[2]
  inhibition: -14%

## Cc1ccc(CS(=O)(=O)c2ncc(Cl)c(C(=O)Nc3nnc(C(C)C)s3)n2)cc1
[1]
  inhibition: 27.3%
[2]
  inhibition: 51.9% (active)

## CCOc1ccc(-c2nc(CSCC(=O)NCc3ccco3)c(C)o2)cc1
[1]
  inhibition: -11.2%
[2]
  inhibition: 37%

## C=C(C(=O)c1ccccc1)C(c1ccccc1)C(C)C(=O)c1ccccc1 (stereo unspecified)
[1]
  inhibition: 28.8%
[2]
  inhibition: 31.4%

## COc1ccc(S(=O)(=O)Nc2cc(Sc3ncn[nH]3)c(O)c3ccccc23)cc1
[1]
  inhibition: 26.7%
[2]
  inhibition: 10.1%

## O=C(Nc1cccc(F)c1)c1cccnc1
[1]
  inhibition: 1.51%
[2]
  inhibition: -2.72%

## COc1ccccc1NC(=S)N1CCCCCC1
[1]
  inhibition: -7.33%
[2]
  inhibition: -14.3%

## COc1ccc(C#Cc2ccc3c(c2)[C@H]2[C@H](CCN2S(=O)(=O)c2ccccc2F)[C@H](CO)N3C)cc1
[1]
  inhibition: -5.48%
[2]
  inhibition: 8.22%

## Cn1nnnc1Sc1ncnc2scc(-c3cccc(C(F)(F)F)c3)c12
[1]
  inhibition: 36.9% (active)
[2]
  inhibition: 52.3% (active)

## CCC1CSC(Nc2ccc(C(=O)/C=C/c3ccc(OC)c(OC)c3)cc2)=N1 (stereo unspecified)
[1]
  inhibition: 12.8%
[2]
  inhibition: 39.9%

## COc1ccc(C(=O)/C=C/Nc2ccccn2)cc1
[1]
  inhibition: 3.41%
[2]
  inhibition: 30.8%

## COCCN(C(=O)CCC(=O)Nc1nccs1)C(C(=O)NC(C)(C)C)c1ccc(C)cc1 (stereo unspecified)
[1]
  inhibition: 11.2%
[2]
  inhibition: 5.44%

## COC(=O)CCCNC(=O)CCc1nnc(-c2ccc(-c3ccccc3)cc2)o1
[1]
  inhibition: 34%
[2]
  inhibition: 62.8% (active)

## O=[N+]([O-])c1cccc2cnccc12
[1]
  inhibition: -10.2%
[2]
  inhibition: 3.57%

## CCOC(=O)C1CCCCN1C(=O)CCc1c(C)nc2cc(-c3ccccc3)nn2c1C (stereo unspecified)
[1]
  inhibition: -0.8%
[2]
  inhibition: 70.2% (active)

## COc1ccc2c(n1)Sc1nc3ccccc3nc1N2
[1]
  inhibition: -80.4%
[2]
  inhibition: -87.5%

## Cc1ccc(Cl)cc1N1CCN(C(=O)CCS(=O)(=O)c2ccc3c(c2)NC(=O)CO3)CC1
[1]
  inhibition: 13.9%
[2]
  inhibition: 30.1%

## N/C(=N\OC(=O)c1ccc(Cl)cc1Cl)c1ccccn1
[1]
  inhibition: -75.5%
[2]
  inhibition: -25.1%

## CC(=O)Nc1ccc(NC(=O)c2cc(=O)c3ccccc3o2)cc1
[1]
  inhibition: -12.5%
[2]
  inhibition: -8.33%

## CCc1ccc(-c2nc(CSCC(=O)NC3CC3)c(C)o2)cc1
[1]
  inhibition: 47.6% (active)
[2]
  inhibition: 35.1%

## Cc1ccc(CN2C(=O)/C(=C\c3ccc(C(=O)NCc4cccnc4)cc3)Oc3ccccc32)cc1
[1]
  inhibition: -0.83%
[2]
  inhibition: 50.2% (active)

## COc1ccccc1C(=O)NCc1ccc(-c2nc3ccccc3s2)cc1
[1]
  inhibition: -14%
[2]
  inhibition: 22.1%

## NNC(=O)c1[nH]c2ccc(Br)cc2c1-c1ccccc1
[1]
  inhibition: -11.1%
[2]
  inhibition: -1.32%

## CSc1nnc(NC(=O)c2nc(S(=O)(=O)Cc3cccc(C)c3)ncc2Cl)s1
[1]
  inhibition: 41.9% (active)
[2]
  inhibition: 73.1% (active)

## Cc1[nH]nc(-c2cccnc2)c1N=NN(C)C
[1]
  inhibition: 10.9%
[2]
  inhibition: 41.1%

## CN1CCN(S(=O)(=O)c2ccc(N(C)Cc3cccc(F)c3)nc2)CC1
[1]
  inhibition: -0.35%
[2]
  inhibition: -11.8%

## CCOC(=O)c1c(NC(=O)C2=COCCO2)sc2c1CCN(C(=O)OC)C2
[1]
  inhibition: 3.45%
[2]
  inhibition: 8.72%

## CS(=O)(=O)N1CCC(C(=O)NCc2ccccc2)CC1
[1]
  inhibition: -4.73%
[2]
  inhibition: -13.2%

## COc1ccc(OC)c(NC(=O)COC(=O)CCCN=C2NS(=O)(=O)c3ccccc32)c1
[1]
  inhibition: -0.67%
[2]
  inhibition: -10.3%

## CC(C)N(Cc1ccccc1)C(=S)NCc1ccccc1
[1]
  inhibition: -3.69%
[2]
  inhibition: -6.45%

## COC(=O)c1nn(-c2ccc3c(c2)CCN3C(C)=O)cc1O
[1]
  inhibition: -21.8%
[2]
  inhibition: 43.5%

## O=C(CCCN1C(=O)/C(=C/c2ccccc2Cl)SC1=S)NNC(=O)c1ccc(Cl)cc1
[1]
  inhibition: 73.7% (active)
[2]
  inhibition: 82% (active)

## Cc1cc(F)ccc1NC(=O)CCc1c(C)nn(-c2ccc(N3CCCCC3)nn2)c1C
[1]
  inhibition: -53%
[2]
  inhibition: 3.56%

## COc1ccc(C(NC(=O)C2CCN(CCCOc3ccccc3)CC2)c2cccs2)cc1 (stereo unspecified)
[1]
  inhibition: -8.07%
[2]
  inhibition: 3.49%

## O=C(NC1=NCCS1)C1COc2ccccc2O1 (stereo unspecified)
[1]
  inhibition: 29.5%
[2]
  inhibition: 47.7% (active)
